target: MYO1F; test: pooled miR-30 sensor sort-seq; sequence = guide strand; settings: shRNA
Further: reference of the scale not given here.

Row | Sequence | sensor-assay potency score (higher = more potent)
1 | TTCTTCACTTTCTCTCGCCCAA | -0.544
2 | TTGGCTTGTTTCTTGATCTTGG | 0.371
3 | TTGGCTGCCACTGTCTTCCCAG | -0.239
4 | TCATTTTGCATGACCACGCGGG | -0.396
5 | TTGTTGTTGCGCACAGTCTTGG | -0.625
6 | TAGTGTGTCGCTGAAGGTGAGG | -0.748
7 | AAAGTCGCTTCTGTCGTCCGTG | -0.528
8 | TAGCACTCAGAGTCTCACCAAA | -0.917
9 | TTGAGCACTGCCAAGTCGCCGA | -0.541

target: MYRIP; test: as above; settings: shRNA

Row | Sequence | sensor-assay potency score (higher = more potent)
10 | TAACACAACAATAGTTGCTTTT | -1.01
11 | TTTTGCTCTTCTGTTTTCGTAT | -0.368
12 | TGACACATAACACAGCATCAGC | -1.31
13 | TTAAATAATAATTCCCACCTTC | 0.152
14 | ATCTTCTGCAGGATTGTCGTGG | -0.78
15 | TTATCTCTTATAAACACTCTAA | -0.392
16 | TTTAATAGTAAATTAAATCTTT | -0.26
17 | TTTTGCTTTGAATCACACCAAC | -1.21
18 | ATTGCTAACTCGTACAGCCTGT | -0.149
19 | TTTTCGTATAATCTTCTGCAGG | -1.35
